Measurements: publication PMC5540273 (PLoS ONE, 2017)

What was measured:
Conditions in all cases: concentration: 1 μM, replicates: in singlicate; n = 1
BTK = system: BTK
BUB1 = system: BUB1
CAMK1B = system: CAMK1B
CAMK1D = system: CAMK1D
CAMK1G = system: CAMK1G
CAMK1 = system: CAMK1
CAMK2A = system: CAMK2A
CAMK2B = system: CAMK2B
CAMK2D = system: CAMK2D
CAMK2G = system: CAMK2G
CAMK4 = system: CAMK4
CAMKK1 = system: CAMKK1
CAMKK2 = system: CAMKK2
CASK = system: CASK
CDC2L1 = system: T1, CDC2L1
T1 construct: gene CDK11B

CDC2L2 = system: CDC2L2
CDC2L5 = system: T2, CDC2L5
T2 construct: gene CDK13

CDK11 = system: T3, CDK11
T3 construct: gene CDK19

CDK2 = system: CDK2
CDK3 = system: CDK3
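Further: KINOMEscan kinase panel screen.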

SMILES | %Inh (BTK) | %Inh (BUB1) | %Inh (CAMK1B) | %Inh (CAMK1D) | %Inh (CAMK1G) | %Inh (CAMK1) | %Inh (CAMK2A) | %Inh (CAMK2B) | %Inh (CAMK2D) | %Inh (CAMK2G) | %Inh (CAMK4) | %Inh (CAMKK1) | %Inh (CAMKK2) | %Inh (CASK) | %Inh (CDC2L1) | %Inh (CDC2L2) | %Inh (CDC2L5) | %Inh (CDK11) | %Inh (CDK2) | %Inh (CDK3)
Cc1cnc(N)c(/C=C/c2cncc(C(=O)NCCc3ccc(Cl)cc3Cl)c2)c1.Cl [GSK190937] | 1% | 9% | 0% | 10% | 7% | 12% | 0% | 0% | 6% | 27% | 0% | 7% | 20% | 7% | 0% | 17% | 0% | 92.8% | 0% | 6%
COc1ccc(CSc2nnc(-c3ccc4nccn4c3)o2)cc1C(F)(F)F | 15% | 0% | 8% | 0% | 22% | 5% | 2% | 32% | 11% | 16% | 0% | 0% | 0% | 15% | 4% | 5% | 50% | 40% | 0% | 4%
Fc1ccc(-c2nc3n(c2-c2ccncc2)CCS3)cc1 [GI98581] | 0% | 53% | 31% | 1% | 0% | 0% | 0% | 0% | 3% | 14% | 0% | 8% | 0% | 20% | 0% | 0% | 0% | 7% | 6% | 24%
CCCCc1nn2ncccc2c1-c1ccnc(NC2CC2)n1 [GW684374] | 0% | 91.3% | 12% | 5% | 9% | 9% | 0% | 0% | 12% | 7% | 0% | 0% | 14% | 0% | 0% | 11% | 0% | 5% | 0% | 0%
CC(=O)c1c(C)c2cnc(Nc3ccc(N4CCNCC4)cn3)nc2n(C2CCCC2)c1=O | 0% | 0% | 0% | 2% | 0% | 0% | 0% | 0% | 0% | 0% | 0% | 0% | 0% | 0% | 0% | 3% | 0% | 0% | 0% | 8%
COc1cccc(C2=C(Nc3cc(Cl)c(O)c(Cl)c3)C(=O)NC2=O)c1 [SB-390767] | 0% | 2% | 0% | 16% | 0% | 4% | 0% | 0% | 0% | 0% | 0% | 11% | 0% | 32% | 0% | 0% | 0% | 0% | 0% | 18%
COc1ccc(CSc2nnc(-c3ccc4c(c3)CCO4)o2)cc1 | 0% | 0% | 0% | 0% | 9% | 0% | 0% | 0% | 0% | 0% | 0% | 1% | 15% | 0% | 0% | 0% | 90% | 0% | 0% | 0%
COC(=O)c1cccc(NC(=O)NC2CCN(c3ccnc(Nc4ccc(F)cc4)n3)C2)c1 (stereo not drawn) [GSK1379725] | 0% | 0% | 16% | 0% | 0% | 0% | 0% | 0% | 0% | 0% | 0% | 0% | 0% | 25% | 0% | 0% | 0% | 68% | 0% | 4%
COc1ccc2cc(-c3nc(-c4ccccc4C(C)C)[nH]c3-c3ccncc3)ccc2c1 [SB-660566] | 0% | 89% | 31% | 7% | 0% | 7% | 0% | 0% | 2% | 4% | 7% | 8% | 0% | 7% | 0% | 2% | 0% | 33% | 0% | 13%
Cc1nccc(-c2c(-c3ccc(F)cc3)ncn2CCCN2CCOCC2)n1.Cl [SB-282975] | 6% | 0% | 0% | 0% | 0% | 0% | 0% | 0% | 7% | 0% | 6% | 9% | 0% | 21% | 100% | 23% | 5% | 11% | 37% | 26%
CCc1ccc(-c2ccc3c(c2)-c2n[nH]cc2S(=O)(=O)N3C)cc1 | 0% | 0% | 0% | 0% | 0% | 0% | 0% | 0% | 21% | 5% | 11% | 10% | 6% | 29% | 0% | 0% | 0% | 7% | 26% | 0%
CS(=O)(=O)CCNCc1nc(-c2ccc3ncnc(Nc4ccc(OCc5ccccc5)c(Cl)c4)c3c2)cs1.Cl [GW582764] | 35% | 62% | 4% | 3% | 0% | 9% | 0% | 0% | 1% | 18% | 0% | 0% | 7% | 5% | 0% | 0% | 0% | 0% | 0% | 1%
Nc1nccc(-c2c(-c3ccc(F)cc3)ncn2C2CCN(Cc3ccccc3)CC2)n1 [SB-219980] | 0% | 38% | 56% | 0% | 0% | 12% | 0% | 0% | 0% | 0% | 13% | 2% | 0% | 0% | 7% | 38% | 0% | 1% | 0% | 0%
O=c1cc(N2CCOCC2)nc2n(Cc3cccc(Cl)c3Cl)c3ccccc3n12 [GSK2299009] | 0% | 0% | 34% | 36% | 13% | 43% | 0% | 0% | 21% | 33% | 9% | 27% | 29% | 10% | 0% | 11% | 0% | 94.4% | 0% | 29%
CNc1cc(-c2ccc3c(N)n[nH]c3c2)nc(N)n1 [GSK2224810] | 0% | 53% | 8% | 23% | 0% | 24% | 0% | 13% | 7% | 21% | 0% | 5% | 11% | 6% | 3% | 30% | 0% | 8% | 0% | 9%
CN1c2ccc(-c3ccc(C(N)=O)cc3)cc2-c2[nH]ncc2S1(=O)=O | 0% | 0% | 32% | 10% | 0% | 27% | 11% | 7% | 18% | 2% | 16% | 100% | 21% | 1% | 0% | 0% | 2% | 0% | 0% | 0%
COc1ccc(Nc2nccc(-c3ccc(NC(=O)c4cc5cc(F)ccc5[nH]4)cc3)n2)cc1 [GSK1229496] | 0% | 29% | 26% | 0% | 6% | 0% | 0% | 0% | 3% | 34% | 0% | 0% | 17% | 0% | 0% | 14% | 0% | 22% | 0% | 0%
Nc1ncnc2occ(-c3ccc4c(c3)CCN4C(=O)Cc3cc(F)ccc3F)c12 [GSK2645446] | 0% | 0% | 0% | 8% | 9% | 6% | 0% | 0% | 14% | 20% | 0% | 0% | 13% | 0% | 0% | 12% | 0% | 81% | 0% | 0%
Cc1ccccc1Cn1ccn2c(=O)cc(N3CCOCC3)nc12 [GSK2269905] | 0% | 0% | 0% | 0% | 3% | 2% | 0% | 0% | 20% | 47% | 0% | 9% | 31% | 15% | 0% | 0% | 0% | 0% | 0% | 12%
Cc1ccc(NC(=O)c2ccc(Cl)cc2)cc1-c1ccc(C(=O)Nc2ccncc2)cc1 [GSK1398467] | 0% | 47% | 4% | 0% | 9% | 4% | 100% | 86% | 10% | 12% | 0% | 0% | 5% | 16% | 0% | 24% | 0% | 2% | 0% | 6%
c1ccc(-c2ccnc3[nH]ccc23)cc1 [SB-693578] | 0% | 58% | 11% | 9% | 15% | 14% | 0% | 15% | 31% | 21% | 0% | 10% | 11% | 26% | 0% | 6% | 0% | 20% | 0% | 2%
